Results with a measured potency or affinity are listed apart. A number with no mark means an inactive call. No rule for the calls is given here.
Assay: Vero cell cytotoxicity, dose response, cytotoxicity control for M. tuberculosis growth inhibitor project, Vero cells, purified and synthesized compounds, set 5 (AID 504909)
Details: series mostly up to 100 µM; viability: at the top concentration

Compound | viability [%]
Cc1cccc(/C=C/C(=O)c2ccc([N+](=O)[O-])o2)c1 | 106
Cc1nc(SCC(=O)NC2CCCC2)[nH]c(=O)c1C | 91.4
O=C(CSc1ncccn1)NC1CCCCC1 | 96.3
CCOC(=O)CSc1nc(C)c(C)c(=O)[nH]1 | 98.6
COc1c(N2CCNC(C)C2)c(F)cc2c(=O)c(C(=O)O)cn(C3CC3)c12 (stereo not drawn) | 108
O=C(CSc1nccc(=O)[nH]1)NC1CCCCC1 | 94.8
CN1CCC(NC(=O)CSc2nc3ccccc3c(=O)[nH]2)CC1 | 102
Nc1c(C(=O)NC2CCCCC2)nsc1C(=O)OCC(=O)NC1CCCCC1 | 102

Reference: PubChem BioAssay AID504909 (Southern Research Specialized Biocontainment Screening …, 2011)
